Shown are actives, neighbours in structure and some others; about 1.1% of the full set was active somewhere.
Yp Topo-I inh: Y. pestis Topo-I inhibition via cleavage products; actives 0.064% (n = 360,000); Y. pestis Topo-I cleavage product accumulation, plate reader; AID 504884; activity, % at 10 µM; in the data active = activity above about 50%, passing the limit was not always enough
CCHF vOTU inh-1: blocks the CCHF virus ovarian tumor domain protease; CCHFV vOTU protease, Pep-AMC fluorescence; inhibition, % at 11.5 µM; actives 0.55% (n = 370,000); AID 651958; note: 0% = vehicle wells with enzyme and 100% = no enzyme wells
Mtb BioA inh: blocks M. tuberculosis BioA enzyme activity; purified M. tuberculosis BioA enzyme, plate reader; inhibition, % at 9.99 µM; actives 0.096% (n = 360,000); AID 602481; in the data active = inhibition above about 40%
Mtb bLac sens: beta-lactam sensitization of Mtb H37Rv; actives 0.27% (n = 330,000); AID 434955; inhibition, % at 25 µM; M. tuberculosis H37Rv growth with meropenem, percent inhibition; call rule not given here;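 note: growth measured after seven days incubation then overnight dye step; 0% = bacteria only wells and 100% = bacteria with antibiotic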
RecA intein inh: Mtb RecA intein splicing inhibition; P9WHJ3; actives 0.75% (n = 290,000); cell-free RecA intein splicing, fluorescence; inhibition, % (no concentration beside the values); AID 2221; in the data active = inhibition above about 30%;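 note: 0% = vehicle wells and 100% = reference inhibitor control wells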
Target sequence (P9WHJ3 whole entry, looked up): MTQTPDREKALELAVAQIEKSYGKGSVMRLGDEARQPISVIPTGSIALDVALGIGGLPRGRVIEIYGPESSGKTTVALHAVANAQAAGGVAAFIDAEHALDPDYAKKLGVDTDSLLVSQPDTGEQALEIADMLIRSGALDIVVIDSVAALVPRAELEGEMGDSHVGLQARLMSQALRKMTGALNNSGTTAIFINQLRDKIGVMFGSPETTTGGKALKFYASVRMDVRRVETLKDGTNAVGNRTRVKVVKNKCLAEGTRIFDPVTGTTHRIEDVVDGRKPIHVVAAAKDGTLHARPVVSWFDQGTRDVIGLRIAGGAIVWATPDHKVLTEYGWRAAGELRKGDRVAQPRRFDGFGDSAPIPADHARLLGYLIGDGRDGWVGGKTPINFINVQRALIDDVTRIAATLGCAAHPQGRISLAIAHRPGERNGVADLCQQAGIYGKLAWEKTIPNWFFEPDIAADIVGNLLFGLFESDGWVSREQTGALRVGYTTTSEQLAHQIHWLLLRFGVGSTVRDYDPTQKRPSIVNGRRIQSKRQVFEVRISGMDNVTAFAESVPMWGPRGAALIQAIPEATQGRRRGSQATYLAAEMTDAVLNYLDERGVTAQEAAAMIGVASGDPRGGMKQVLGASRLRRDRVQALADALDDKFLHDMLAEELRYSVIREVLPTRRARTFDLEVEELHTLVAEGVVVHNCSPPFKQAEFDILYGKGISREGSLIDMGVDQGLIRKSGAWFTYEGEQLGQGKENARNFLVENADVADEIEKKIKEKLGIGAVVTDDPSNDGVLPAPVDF
BJeLR lethal: kills HRASV12-expressing BJeLR cells; BJeLR (HRASV12) viability, CellTiter-Glo ATP luminescence, 48 h; inhibition, % (no concentration beside the values); actives 0.17% (n = 300,000); AID 1554; in the data active = inhibition above about 50%
CCHF vOTU inh-2: CCHFV vOTU protease inhibition, confirmation; shares compounds with CCHF vOTU inh-1; Recombinant CCHFV vOTU, Pep-AMC fluorescence; inhibition, % at 11.5 µM; actives 17% (n = 1,900)
* marks the source's active call; other numbers are inactive results. Cut-off read from the data, not from the text of the source, unless noted: active = inhibition above about 30%; inactive = the rest.

For NC(=O)C1C(=O)c2ccccc2C1(C[N+](=O)[O-])c1ccccc1 (stereo unspecified) the results were Yp Topo-I inh -1, CCHF vOTU inh-1 46*, Mtb BioA inh -6 and CCHF vOTU inh-2 -1.
Screening COc1ccc(CC(=O)N/N=C(\C)CC(=O)Nc2ccc(N(C)C)cc2)cc1 returned Yp Topo-I inh -3, CCHF vOTU inh-1 23, Mtb BioA inh -1, Mtb bLac sens 0, RecA intein inh 0 and BJeLR lethal -9.
Screening CCN(CC)c1ccc(/C=N/NC(=O)c2c(Cl)cnn2C)c(O)c1 returned Yp Topo-I inh -3, CCHF vOTU inh-1 36*, Mtb bLac sens 8, RecA intein inh -45, BJeLR lethal 45 and CCHF vOTU inh-2 -11.
Screening C[C@@H]1CN(c2ccc(N3CCN(C(=O)OC(C)(C)C)C[C@@H]3C)cc2C#N)C[C@H](C)O1 returned CCHF vOTU inh-1 41* and CCHF vOTU inh-2 -3.
For CCc1ccc([C@@H]2CC=C(C(=O)O)[C@H](c3ccc(C)cc3)N2S(=O)(=O)c2ccc(C)cc2)cc1 the results were Yp Topo-I inh 14, CCHF vOTU inh-1 32*, Mtb BioA inh 5, Mtb bLac sens 4 and CCHF vOTU inh-2 16.
Screening CCN(CC)CCCNC1=C(Cl)C(=O)c2ccccc2C1=O returned Yp Topo-I inh -11, CCHF vOTU inh-1 56*, Mtb BioA inh 1, Mtb bLac sens 5, RecA intein inh 14, BJeLR lethal -2 and CCHF vOTU inh-2 56*.
CC(C)NC(=O)N(C)C[C@H]1Oc2cc(-c3ccncc3)ccc2S(=O)(=O)N([C@@H](C)CO)C[C@H]1C was read as Mtb BioA inh 0.
C=CCNC(=O)c1cccc2c1C(=O)c1ccc(N3CCOCC3)cc1S2(=O)=O was read as Yp Topo-I inh -11, CCHF vOTU inh-1 31*, Mtb BioA inh -3, Mtb bLac sens -1 and CCHF vOTU inh-2 -7.
Screening CC(=O)C1C(=O)c2c(cccc2[N+](=O)[O-])C1=Nc1ccccc1C (stereo unspecified) returned CCHF vOTU inh-1 -12, Mtb bLac sens 10, RecA intein inh -4 and BJeLR lethal -10.
O=[N+]([O-])c1cccc2ccc(/C=C/c3cccc(Br)c3)nc12 was read as Yp Topo-I inh -13, CCHF vOTU inh-1 31*, Mtb bLac sens 0, RecA intein inh 9, BJeLR lethal -10 and CCHF vOTU inh-2 -12.
Screening C/C=C/COC(=O)c1[nH]c2c(c1C)C(=O)CC(c1ccco1)C2 (stereo unspecified) returned Yp Topo-I inh -8, CCHF vOTU inh-1 30*, Mtb BioA inh 0, Mtb bLac sens -3, RecA intein inh 1, BJeLR lethal 38 and CCHF vOTU inh-2 -17.
Screening C[C@H](CO)N1C[C@H](C)[C@@H](CN(C)S(=O)(=O)c2ccc(Cl)cc2)OCCCC[C@H](C)Oc2ccc(NS(=O)(=O)c3cccs3)cc2C1=O returned Mtb BioA inh -2.
Screening Cc1nnc(N/N=C/c2ccc([N+](=O)[O-])cc2)n1N returned Yp Topo-I inh 16, CCHF vOTU inh-1 122*, Mtb BioA inh -2, Mtb bLac sens 18, RecA intein inh 4, BJeLR lethal 11 and CCHF vOTU inh-2 -6.
O=C(CCN1CCCCC1)NCC[C@@H]1CC[C@@H](NC(=O)Nc2ccc(Cl)cc2)[C@H](CO)O1 was read as Mtb BioA inh 2.
Screening COCC(=O)OC1CCn2c1nc1c2C(=O)C(C)=C(NC(C)=O)C1=O (stereo unspecified) returned Yp Topo-I inh 4, CCHF vOTU inh-1 100* and CCHF vOTU inh-2 100*.
CCOC(=O)c1cc2c(=Cc3ccc(N(C)C)cc3)c3ccccc3n2[n+]1C was read as Yp Topo-I inh -41, CCHF vOTU inh-1 97* and CCHF vOTU inh-2 79*.
For CCOC(=O)c1c2c(n(Cc3ccccc3)c1C)C(=O)C(=O)c1ccccc1-2 the results were Yp Topo-I inh 10, CCHF vOTU inh-1 102* and CCHF vOTU inh-2 102*.
`O=c1cc(C2CCCCC2)[nH]c(=O)[nH]1` gave Yp Topo-I inh -2, CCHF vOTU inh-1 -8 and Mtb BioA inh -1.
For CCCCCCSC1=C(C#N)C(=O)NC2(CCCCC2)S1 the results were Yp Topo-I inh 3, CCHF vOTU inh-1 35*, Mtb BioA inh 4, Mtb bLac sens 2, RecA intein inh 5, BJeLR lethal 3 and CCHF vOTU inh-2 -3.
CC(C)C(=O)NC(c1cccs1)c1cc([N+](=O)[O-])c2cccnc2c1O (stereo unspecified) was read as Yp Topo-I inh -9, Mtb BioA inh -1, Mtb bLac sens -4, RecA intein inh 1 and BJeLR lethal 0.
Screening N#Cc1cn(C2OC(CO)C(O)C2O)c2ncnc(N)c12 (stereo unspecified) returned Yp Topo-I inh -2 and CCHF vOTU inh-1 -2.
COc1ccc2nc(-c3ccco3)c(-c3ccco3)nc2c1 was read as Yp Topo-I inh -5, CCHF vOTU inh-1 63*, Mtb BioA inh 0, Mtb bLac sens 0, RecA intein inh -92, BJeLR lethal -13 and CCHF vOTU inh-2 -15.
C=CCn1c(NS(=O)(=O)c2ccccc2)c(S(=O)(=O)c2ccc(C)cc2)c2nc3ccccc3nc21 was read as Yp Topo-I inh 7, CCHF vOTU inh-1 33*, Mtb BioA inh -1, Mtb bLac sens -3, RecA intein inh -1, BJeLR lethal 5 and CCHF vOTU inh-2 -14.
`C[C@H]1CN([C@@H](C)CO)C(=O)c2cccc(NC(=O)c3nc4ccccc4s3)c2O[C@@H]1CN(C)Cc1ccc(-c2ccccc2)cc1` gave Mtb BioA inh -2.
For Cc1ccc(Cl)cc1-c1cc(C(=O)NCc2cc(C(F)(F)F)cc(C(F)(F)F)c2)[nH]n1 the results were Yp Topo-I inh -3, CCHF vOTU inh-1 33*, Mtb BioA inh 0 and CCHF vOTU inh-2 -19.
C[C@@H]1CCCCO[C@@H](CN(C)S(C)(=O)=O)[C@H](C)CN([C@H](C)CO)C(=O)c2cc(NC(=O)Nc3ccc(C(F)(F)F)cc3)ccc2O1 was read as Mtb BioA inh -3.
O=C(Nc1cccc(Cl)c1N1CCCCC1)c1ccc2c(c1)OCCO2 was read as Yp Topo-I inh 3, CCHF vOTU inh-1 -15, Mtb BioA inh 1, Mtb bLac sens 11, RecA intein inh 3 and BJeLR lethal -1.
For N#C/C(=N\Nc1cccc(Cl)c1)C(=O)c1ccccc1 the results were Yp Topo-I inh -5, CCHF vOTU inh-1 35*, Mtb BioA inh 6, Mtb bLac sens -2, RecA intein inh -1, BJeLR lethal 2 and CCHF vOTU inh-2 -3.
For CCCn1nc(NS(=O)(=O)c2cccc3nonc23)c2cc3cccc(C)c3nc21 the results were Yp Topo-I inh 16, CCHF vOTU inh-1 42*, Mtb BioA inh 5, Mtb bLac sens -4, RecA intein inh 11, BJeLR lethal 3 and CCHF vOTU inh-2 15.
CCC(=O)NC(c1cccs1)c1cc([N+](=O)[O-])c2cccnc2c1OC (stereo unspecified) was read as Yp Topo-I inh -10, CCHF vOTU inh-1 124*, Mtb BioA inh 2 and CCHF vOTU inh-2 -8.
Screening Nc1ccc2c(c1)Cc1cc(N)c(Cl)cc1-2 returned Yp Topo-I inh -22, CCHF vOTU inh-1 31*, Mtb BioA inh 2 and CCHF vOTU inh-2 -9.
Cc1nc2c(nc1C)C(=O)c1ccccc1C2=O was read as Yp Topo-I inh 6, CCHF vOTU inh-1 32* and CCHF vOTU inh-2 21.
